About 83,000 compounds went through this panel and 20% of them were active in at least one assay; those are over-represented in the sample as a whole.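 The endpoint reported here, percent growth, reads 100 for growth as untreated, 0 for no net growth and -100 for all cells dead.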 Calls of active or inactive are those of the source.
Test system: SK-MEL-5 melanoma
Assay: NCI-60 one-dose screen, 48 h (100 = growth as untreated, 0 = no growth, -100 = all killed)
Details: 10 µM unless noted
Protocol: Growth inhibition of the SK-MEL-5 human tumor cell line is measured as a screen for anti-cancer activity. Cells are grown in 96 well plates and exposed to the test compound for 48 hours. Compounds are tested at a single concentration, which is 10^-5 M for most compounds. The reported endpoint is percent growth (GI% or GIPRCNT), where numbers from 0 - 100% represent growth inhibition, and numbers from -100% - 0 represent cell death. For example, a value of 40 represents 60% growth inhibition. A value of 0 means no net growth occurred over the course of the experiment. A value of -40 indicates 40% of cells at the beginning of the experiment died by the end of the experiment. A value of -100 means all cells are dead at the end of the experiment.
NCI-60 Human Tumor Cell Lines Screen was performed using the standard one-dose NCI protocol, which is described in more detail at https://dtp.cancer.gov/discovery_development/nci-60/default.htm.
Compounds with GIPRCNT values below 10 were considered active. Activity score was based on GIPRCNT using the following formula: […]
Score is 0 for GIPRCNT values of 100 or above, 50 for GIPRCNT values of 0, and 100 for GIPRCNT values of -100.

Compound | growth
CCN(CC)CCNC(=O)c1ccc(-c2nc3ccc4[nH]ncc4c3c3c2CCCC3)cc1 | 69.8% (inactive)
COc1cc(-c2nc3ccc(C)cc3[nH]2)ccc1OCC(=O)N=Nc1c(O)[nH]c2ccc(Cl)cc12 | 56% (inactive)
O=C(Nc1ccccc1)c1sc(-c2ccccc2)cc1O | 83.7% (inactive)
COc1ccc(NC(=O)c2cccc(C3CCc4c(cc(OC)c(OC)c4OC)O3)c2)cc1 (stereo not given) | 4.29% (active)
CN(C)c1ccc(-c2cc(-c3ccc(Nc4nc(Nc5ccc(Cl)cc5)nc(Nc5ccc(Cl)cc5)n4)cc3)nc(N)c2C#N)cc1 | 66.7% (inactive)
CCC(CC)(N(CC(=O)O)CC(=O)O)C(CC)(CC)N(CC(=O)O)CC(=O)O | 105% (inactive)
COc1cc(C2Cc3ncccc3-c3[nH]c(=O)c4cccnc4c32)cc(OC)c1OC (stereo not given) | 18.6% (inactive)
Cc1cc(C)cc(Nc2ccc([N+](=O)[O-])c(NCCN3CCOCC3)n2)c1 | -20.3% (active)
CCOC(=O)c1c(NC(=O)c2ccc(C(C)(C)C)cc2)sc2cc(O)ccc12 | 98.1% (inactive)
CCCCCCCCn1ccc2cc(NC(=O)Cn3cc(CN4CCC(C)CC4)nn3)ccc21 | -23% (active)
CCC/C(=N\NC(N)=O)C(OC)OC | 100% (inactive)
Nc1ccc([N+](=O)[O-])cc1N=C/C=C/c1ccccc1 | 56.5% (inactive)
COc1cc(Nc2ncccc2NC(=O)c2cn(Cc3cccc(Oc4ccccc4)c3)nn2)cc(OC)c1 | 60% (inactive)
CCN(CCO)CC(C)Nc1ccc([N+](=O)[O-])c2sc3ccccc3c(=O)c12 (stereo not given) | 12.3% (inactive)
O=C(Cn1nnc2ccccc21)Nc1ccc(-c2nc3ccccc3s2)cc1 | 74.3% (inactive)
Cc1cc(C)c(-c2c(O)c(Br)c(-c3c(C)cc(C)c(Br)c3C)c(O)c2Br)c(C)c1Br | 1.69% (active)
CC(C)(C)C(=O)/C=C/c1ccc([N+](=O)[O-])cc1 | 81.7% (inactive)
Cc1cc(N2CCN(C)CC2)nc(NCc2cc(Nc3ccnc4cc(Cl)ccc34)ccc2F)n1 | -98% (active)
C=C1C(=O)O[C@H]2[C@H]1CC/C(CNC(=O)c1cc3ccccc3[nH]1)=C\CC[C@@]1(C)O[C@@H]21 | -87.6% (active)
CC(C)=CC(=O)N[C@@H]1CC2CCC3C(CC[C@@]4(C)C3CC[C@@H]4C(C)N(C)C)[C@@]2(C)C[C@@H]1O (stereo not given in full) | 10.1% (inactive)

Compound | growth
Cc1ccc(-c2nc(C#N)c(S(=O)(=O)NCCO)o2)cc1 | 75% (inactive)
C(/C=C/c1ccccc1)=Nc1ccc(CCc2ccc(N=C/C=C/c3ccccc3)cc2)cc1 | 96.6% (inactive)
Cn1cc(/C=C2/C(=O)Nc3ccccc32)c2ccccc21 | 79.2% (inactive)
COc1ccc(-c2nnc(SCC(=O)Nc3ccc(/C(C)=N\O)cc3)n2-c2ccccc2)cc1OC | 94.6% (inactive)
CCOc1ccc(NC(=O)c2cc(OC)c(OC)c(OC)c2)cc1 | 28.7% (inactive)
Cn1cc(-c2nonc2-c2c[nH]c3ccccc23)c2ccccc21 | 21.2% (inactive)
Cc1ccc2[nH]c(-c3ccc(S(C)(=O)=O)cc3)c(/C=N/N=C(N)N)c2c1 | 29.1% (inactive)
O=C1NC(=C(Cl)Cl)/C(=N/S(=O)(=O)N2CCCCC2)N1 | 82% (inactive)
Cc1c(N2CN3C[C@H](C)N4CN(c5c(C)n(C)n(-c6ccccc6)c5=O)CN5C[C@@H](C)N(C2)C3C54)c(=O)n(-c2ccccc2)n1C (stereo not given in full) | 102% (inactive)
COc1ccc2cc(-c3cnc4nonc4n3)ccc2c1 | 31.8% (inactive)
CCOC(=O)/C=C/c1c(C)[nH]c(=O)[nH]c1=O | 90.7% (inactive)
Cc1cc(F)ccc1S(=O)(=O)Nc1cc(-c2c(O)ccc3ccccc23)c(O)c2ccccc12 | -63.6% (active)
COc1ccc2nc3ccccc3c(NCc3ccccc3)c2c1 | 18.8% (inactive)
Cn1cc(-c2nn3cc(-c4ccccc4)nc3s2)c2ccccc21 | 65.5% (inactive)
CC(O)c1ncc(/C=C2\SC(=S)N(Cc3ccccc3)C2=O)s1 (stereo not given) | 93.7% (inactive)
O=C(OC[C@@H]1CO1)c1cccc2c(=O)c3ccccc3[nH]c12 | -90.9% (active)
COc1ccc(-c2cc(-c3cc(OC)c(OC)c(OC)c3)c(C#N)c(=O)n2CCCCCC(=O)NO)cc1 | 91.4% (inactive)
COc1ccc(-c2ccc(-c3ccc(C(=N)N)cn3)s2)cc1 | 85% (inactive)
Brc1ccc(-c2cnc3nonc3n2)cc1 | 48.5% (inactive)
COc1ccc(-c2ccc(=O)oc2C#Cc2cc(OC)c(OC)c(OC)c2)cc1O | -13.6% (active)

From PubChem BioAssay (NCI)
